Counter-ions that a name gives are not always drawn.
What was measured:
Details in all cases: 20 µM; incubation time: 27 h, anaerobic, 37 °C;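 for the amine columns active = adjusted P below 0.05 in both replicates with a change the same way and a mean fold change under 0.8 or over 1.25; inactive = the rest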
[1] = test system: Clostridium sporogenes DSM 1664; assay: growth (OD595) fold change vs plate DMSO controls (fold change (ratio)); higher = more growth
Summary of the method: (§1)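 Shaken 96-well cultures in mGAM, grown anaerobically for 27 h at 37 °C, were read at 595 nm. OD came from blank-subtracted readings, corrected for background with 20 µM compound solutions in water and scaled by a calibration factor of 5. Growth is the fold change versus the plate's median DMSO control. Values average 2 biological replicates, and any fold change above 1.5 is NA.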

Escherichia coli IAI1 [2] = assay: as above
Summary of the method: as §1

[3] = test system: Klebsiella aerogenes DSM 30053; assay: as above
Summary of the method: as §1

[4] = test system: Ruminococcus gnavus DSM 108212; assay: as above
Summary of the method: as §1

[5] = test system: Klebsiella aerogenes DSM 30053; assay: fold change of Histamine concentration vs plate DMSO controls (fold change (ratio)); higher = more amine produced, active = hit call of the paper (significant change in both replicates, either direction)
Summary of the method: (§2)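 Anaerobic mGAM cultures of four gut bacterial strains were grown at 37 °C for 27 h in 80 µL wells, starting at OD 0.1 before 1:1 dilution. Compounds were at 20 µM final (sweeteners 50 µM). Whole cultures were extracted with cold acetonitrile/methanol containing 0.1% formic acid and centrifuged. Amines were quantified by LC–triple-quadrupole MS (dynamic MRM) against external calibration curves and drift-corrected within batch. Each value is the fold change versus plate DMSO controls, averaged over 2 biological replicates.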

[6] = test system: Clostridium sporogenes DSM 1664; assay: fold change of Tryptamine concentration vs plate DMSO controls (fold change (ratio)); higher = more amine produced, active = hit call of the paper (significant change in both replicates, either direction)
Summary of the method: as §2

[7] = test system: Ruminococcus gnavus DSM 108212; assay: as above
Summary of the method: as §2

Escherichia coli IAI1 [8] = assay: fold change of Putrescine concentration vs plate DMSO controls (fold change (ratio)); higher = more amine produced, active = hit call of the paper (significant change in both replicates, either direction)
Summary of the method: as §2

[9] = test system: Klebsiella aerogenes DSM 30053; assay: as above
Summary of the method: as §2

Escherichia coli IAI1 [10] = assay: fold change of Cadaverine concentration vs plate DMSO controls (fold change (ratio)); higher = more amine produced, active = hit call of the paper (significant change in both replicates, either direction)
Summary of the method: as §2

[11] = test system: Klebsiella aerogenes DSM 30053; assay: as above
Summary of the method: as §2

[12] = test system: Ruminococcus gnavus DSM 108212; assay: fold change of 2-Phenylethylamine concentration vs plate DMSO controls (fold change (ratio)); higher = more amine produced, active = hit call of the paper (significant change in both replicates, either direction)
Summary of the method: as §2

Structure (SMILES) | growth [1] | growth (Escherichia coli IAI1 [2]) | growth [3] | growth [4] | fold change of Histamine concentration [5] | fold change of Tryptamine concentration [6] | fold change of Tryptamine concentration [7] | fold change of Putrescine concentration (Escherichia coli IAI1 [8]) | fold change of Putrescine concentration [9] | fold change of Cadaverine concentration (Escherichia coli IAI1 [10]) | fold change of Cadaverine concentration [11] | fold change of 2-Phenylethylamine concentration [12]
Clc1ccc(C(c2ccc(Cl)cc2)C(Cl)(Cl)Cl)cc1 | 0.984 | 0.974 | 0.996 | 1.12 | 1.03 (inactive) | 1.02 (inactive) | 0.962 (inactive) | 1.06 (inactive) | 1.02 (inactive) | 0.957 (inactive) | 1 (inactive) | 0.914 (inactive)
CC1(C)[C@H](C(=O)O[C@H](C#N)c2cccc(Oc3ccccc3)c2)[C@@H]1C=C(Br)Br | 1.12 | 0.981 | 0.998 | 1.02 | 1.02 (inactive) | 0.958 (inactive) | 0.967 (inactive) | 0.983 (inactive) | 1.01 (inactive) | 0.989 (inactive) | 1 (inactive) | 0.915 (inactive)
Cc1cccc(C)c1NC1=NCCCS1 [Xylazine] | 1.16 | 0.985 | 0.959 | 0.87 | 1.09 (inactive) | 1.01 (inactive) | 1 (inactive) | 1.03 (inactive) | 1.02 (inactive) | 0.991 (inactive) | 0.993 (inactive) | 1 (inactive)
c1ccc2c(c1)OCC(C1=NCCN1)O2 (configuration not stated) [Idazoxan hydrochloride] | 1.09 | 1.01 | 1.01 | 0.978 | 1 (inactive) | 0.976 (inactive) | 0.832 (inactive) | 1.1 (inactive) | 0.998 (inactive) | 0.996 (inactive) | 0.996 (inactive) | 0.785 (inactive)
CC(C)CC(N(C)C)C1(c2ccc(Cl)cc2)CCC1 (configuration not stated) [Sibutramine hydrochloride] | 0.99 | 1 | 1.01 | 0.908 | 1.05 (inactive) | 0.976 (inactive) | 0.985 (inactive) | 1.01 (inactive) | 0.999 (inactive) | 0.984 (inactive) | 0.989 (inactive) | 1 (inactive)
CCN(CC)CCOC(=O)C(O)(c1ccccc1)c1ccccc1 [Benactyzine hydrochloride] | 1.07 | 1.01 | 1.01 | 0.944 | 0.998 (inactive) | 0.997 (inactive) | 1.06 (inactive) | 1.02 (inactive) | 0.992 (inactive) | 0.986 (inactive) | 0.999 (inactive) | 1.07 (inactive)
Fc1ccc(C(OCCN2CCN(CCCc3ccccc3)CC2)c2ccc(F)cc2)cc1 | 1.09 | 1 | 1 | 0.845 | 0.974 (inactive) | 0.97 (inactive) | 0.638 (active) | 1.01 (inactive) | 0.993 (inactive) | 0.998 (inactive) | 1 (inactive) | 0.771 (active)
Oc1ccccc1-c1ccccc1 | 1 | 1.12 | 0.949 | 1.21 | 0.959 (inactive) | 0.993 (inactive) | 0.973 (inactive) | 0.955 (inactive) | 0.993 (inactive) | 1.01 (inactive) | 0.998 (inactive) | 0.965 (inactive)
NC(=O)CN1CCCC1=O [Piracetam] | 1.08 | 0.995 | 0.984 | 1.11 | 1.04 (inactive) | 1.01 (inactive) | 1.02 (inactive) | 1.04 (inactive) | 1.01 (inactive) | 0.997 (inactive) | 0.985 (inactive) | 1.01 (inactive)
Cc1ccc(/N=C/N(C)/C=N/c2ccc(C)cc2C)c(C)c1 | 0.953 | 1.05 | 1.03 | 1.06 | 1.03 (inactive) | 0.98 (inactive) | 0.939 (inactive) | 0.981 (inactive) | 1.01 (inactive) | 1.01 (inactive) | 0.991 (inactive) | 0.926 (inactive)
CN1[C@@H]2C[C@@H](OC(=O)[C@H](CO)c3ccccc3)C[C@H]1[C@@H]1O[C@@H]12 [Scopolamine hydrochloride] | 1.07 | 1.01 | 1.03 | 1.08 | 0.953 (inactive) | 1.2 (inactive) | 1.08 (inactive) | 1.17 (inactive) | 0.965 (inactive) | 0.948 (inactive) | 1.02 (inactive) | 1.12 (inactive)
O=C1C=CC(=O)C=C1 [1,4-Benzoquinone] | 0.883 | 0.868 | 0.844 | 0.66 | 0.996 (inactive) | 1.02 (inactive) | 1.18 (inactive) | 0.967 (inactive) | 1 (inactive) | 0.943 (inactive) | 1.11 (inactive) | 1.66 (active)
CCCN(CCOc1c(Cl)cc(Cl)cc1Cl)C(=O)n1ccnc1 | 1.07 | 0.976 | 1.01 | 0.951 | 1.02 (inactive) | 1.05 (inactive) | 1.02 (inactive) | 1 (inactive) | 1.01 (inactive) | 1.02 (inactive) | 0.998 (inactive) | 1.04 (inactive)
O=[N+]([O-])c1cc(C(F)(F)F)c(Cl)c([N+](=O)[O-])c1Nc1ncc(C(F)(F)F)cc1Cl | 0.825 | 0.986 | 0.991 | 1.18 | 1.07 (inactive) | 0.464 (inactive) | 0.887 (inactive) | 1.05 (inactive) | 1.05 (inactive) | 1.15 (inactive) | 1.02 (inactive) | 0.826 (inactive)
CCCN(CCC)C(=O)SCc1ccccc1 | 1.02 | 1 | 1.03 | 0.973 | 1.04 (inactive) | 1.02 (inactive) | 0.923 (inactive) | 1.02 (inactive) | 1.01 (inactive) | 0.995 (inactive) | 0.993 (inactive) | 0.897 (inactive)
c1ccc2c(c1)Nc1ccccc1S2 [Phenothiazine] | 1.09 | 0.906 | 0.937 | 1.02 | 0.931 (inactive) | 0.995 (inactive) | 1.01 (inactive) | 0.944 (inactive) | 0.953 (inactive) | 1.03 (inactive) | 0.973 (inactive) | 0.974 (inactive)
CC(C)N1C(=O)N(c2ccccc2)CS/C1=N\C(C)(C)C | 1.04 | 1.03 | 1.03 | 0.99 | 0.967 (inactive) | 1.03 (inactive) | 1.03 (inactive) | 1.02 (inactive) | 1.03 (inactive) | 1.06 (inactive) | 1.01 (inactive) | 0.961 (inactive)
N#Cc1c(Cl)c(Cl)c(Cl)c(C#N)c1Cl | 0.937 | 1.02 | 0.925 | 0.962 | 1.03 (inactive) | 0.995 (inactive) | 0.853 (inactive) | 1 (inactive) | 0.995 (inactive) | 1.08 (inactive) | 0.991 (inactive) | 0.804 (inactive)
CCC(C)c1ccccc1OC(=O)NC (configuration not stated) | 1.06 | 0.988 | 1.09 | 1.01 | 0.948 (inactive) | 0.949 (inactive) | 1.01 (inactive) | 1.05 (inactive) | 1.01 (inactive) | 0.972 (inactive) | 1 (inactive) | 1.03 (inactive)
Fc1ccc([C@]2(Cn3cncn3)O[C@H]2c2ccccc2Cl)cc1 (racemic) | 0.97 | 1.01 | 0.994 | 1.04 | 0.991 (inactive) | 1.06 (inactive) | 0.967 (inactive) | 0.935 (inactive) | 0.954 (inactive) | 1.03 (inactive) | 0.982 (inactive) | 1.02 (inactive)
CON(C)C(=O)Nc1ccc(Cl)c(Cl)c1 | 1.07 | 1.01 | 1.01 | 1.07 | 0.924 (inactive) | 1.02 (inactive) | 0.969 (inactive) | 0.982 (inactive) | 1.02 (inactive) | 1.02 (inactive) | 1 (inactive) | 0.976 (inactive)
C=CCN1CC[C@]23c4c5ccc(O)c4O[C@H]2C(=O)CC[C@@]3(O)[C@H]1C5 [Naloxone hydrochloride] | 1.22 | 1.04 | 1.03 | 1.24 | 1.04 (inactive) | 1.01 (inactive) | 0.998 (inactive) | 1.02 (inactive) | 0.997 (inactive) | 0.994 (inactive) | 0.997 (inactive) | 0.985 (inactive)
O=C(NCNC(=O)NC1C(=O)NC(=O)N1CO)NC1C(=O)NC(=O)N1CO (configuration not stated) [Imidurea] | 1.05 | 1.06 | 0.987 | 1.19 | 1.02 (inactive) | 0.998 (inactive) | 1.01 (inactive) | 1.01 (inactive) | 1 (inactive) | 1 (inactive) | 0.994 (inactive) | 1 (inactive)
CC1(C)C(C=C(Cl)Cl)C1C(=O)OC(C#N)c1ccc(F)c(Oc2ccccc2)c1 (mixture of isomers) | 0.877 | 1.01 | 0.965 | 1 | 1.09 (inactive) | 0.985 (inactive) | 0.996 (inactive) | 0.971 (inactive) | 1.03 (inactive) | 1.09 (inactive) | 1.02 (inactive) | 1.02 (inactive)
CCC1(c2cccc(O)c2)CCCCN(C)C1 (configuration not stated) [Meptazinol hydrochloride] | 0.881 | 1.03 | 1.02 | 1.01 | 0.983 (inactive) | 1.06 (inactive) | 0.997 (inactive) | 1.03 (inactive) | 1 (inactive) | 1.01 (inactive) | 1.01 (inactive) | 0.997 (inactive)
Cc1cccc(C)c1NC(=O)CN1CCCC1=O [Nefiracetam] | 1.01 | 0.985 | 1.02 | 1.06 | 0.973 (inactive) | 1.04 (inactive) | 1.01 (inactive) | 0.988 (inactive) | 1.01 (inactive) | 1.01 (inactive) | 1 (inactive) | 1.01 (inactive)
